{"source": "the supplement of paper PMC6555819", "data": [{"tested_on": "VDR:RXRa (NR concentration 270 nM, RXRa partner concentration 90 nM)", "assay": "PBM binding z-score (relative to random genomic background probes); higher = stronger binding; sequences stand for … in GC…GCGATTGACAGCGTAGAATGAAGG", "description": "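Protein-binding microarray (Agilent 4x180K custom design, double-stranded 60-nt probes: 5' GC cap, 34-nt variable region, 24-nt constant primer region; full probe sequence given). Purified or IVT nuclear receptor:RXRα heterodimers (3:1 NR:RXRα, mostly 270:90 nM) or homodimers were incubated for 1 h in PBS with 2% milk and no ligand, then detected with Alexa488 antibodies. Fluorescence from o1-orientation probes (~5 replicates averaged) was converted to z-scores against 500 random hg19 background probes. Variable regions are seed direct-repeat (DR0–DR5) sites, all their single-nucleotide variants and half-site ablations.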", "values": [{"sequence": "ATCTCTTGGTAAGACTCAGTTCAGTGAAGAACGC", "PBM binding z-score": 0.946}, {"sequence": "ATATCTAGGTAAAGTTCAGTGAAAGATCGATAGA", "PBM binding z-score": 1.53}, {"sequence": "GATACAGGGTCAAGCCCAGAGTACGCGTATTGAT", "PBM binding z-score": 4.5}, {"sequence": "CCTACTGGGCCGAAGGTCATTGATTCCAATGCTC", "PBM binding z-score": 2.51}, {"sequence": "TCATATAGGTAATACAGGTGAAAGTGGGCATCTA", "PBM binding z-score": 1.47}, {"sequence": "CCTACTGTGCCAAAAAGGTCATTGATGCCGATAA", "PBM binding z-score": 4.92}, {"sequence": "CGTCCAAGGTCAGCAGGTCAGTGAGAGCGACGTG", "PBM binding z-score": 4.04}, {"sequence": "AGAATGAGGGTACCAAAGATCAGGGAAACGCTTG", "PBM binding z-score": 0.0257}, {"sequence": "CCTACTGGGCCACGAAGGGTCATTGATTCAGTGA", "PBM binding z-score": 3.09}, {"sequence": "CCTAGCAGGCCAGGGTCGCTCAAGCATTTCGCTT", "PBM binding z-score": 0.8}, {"sequence": "CCAACTGGGCCATCAGGTCATTGATATCAACGTT", "PBM binding z-score": 1.98}, {"sequence": "AGAAGGAGGTTATTAAGATCAGGGAATTGCGGTC", "PBM binding z-score": 1.89}, {"sequence": "GCAACTGGGGCAAAGCAGGTTACCATAAGGTTGG", "PBM binding z-score": 0.361}, {"sequence": "CCGACTGGGGCAAGGTTACCAGAACGCACAGCCA", "PBM binding z-score": 0.0138}, {"sequence": "CGTCCAAGGTCATAGGACGTCAGTGAAGACAGAT", "PBM binding z-score": 4.13}, {"sequence": "GGAACGAGGGCAAAGTTAATAGCATCTGTCGACG", "PBM binding z-score": 1.17}, {"sequence": "AGAATGAGGTTATCCGTAGATCAGGGAAGAAAGT", "PBM binding z-score": 1.44}, {"sequence": "ATCGAAAGGTCGACGAGGTGAGTATACACCGTTT", "PBM binding z-score": 5.23}, {"sequence": "TCTTGTAGATCAGCAGGTTGAGAAAGCTGGCCAA", "PBM binding z-score": 0.543}, {"sequence": "TCTATTAGTTGATTAGGGTAACCGAAACAGCGGA", "PBM binding z-score": 0.996}, {"sequence": "AGAATGAGGTTACCGAAGATCAGGGAAACGCTTG", "PBM binding z-score": 1.53}, {"sequence": "CAGCCTAGGACAGGGCCAGTATAGGAGGAACGTT", "PBM binding z-score": -0.833}, {"sequence": "TCTATTCGTTGAAGGGCAACCGACGAGTCCGTTT", "PBM binding z-score": 1.08}, {"sequence": "AATACAGGGTCACTAGGCCAGAGCAGGTACGAAT", "PBM binding z-score": 4.03}, {"sequence": "TCTAGTAGGCCAGAGGGTCACTCAAGAGGTACGG", "PBM binding z-score": 1.91}, {"sequence": "CGATCTAGGTCATTGACAGGACAGTGAATAGTAA", "PBM binding z-score": 2.09}, {"sequence": "ATATGTAGGTTACATCCGGGTAATTCAGGCTATG", "PBM binding z-score": 0.536}, {"sequence": "CCTACTGGGTCATCAGGTCATTGATATCAACGTT", "PBM binding z-score": 4.24}, {"sequence": "TCTAGCAGGCCAGAGGGTCTCTCAAGAGGTACGG", "PBM binding z-score": -0.687}, {"sequence": "ATCTCTAGGTAAGACTCAGTTCAATGAAGAACGC", "PBM binding z-score": 1.07}, {"sequence": "AATACAGGTTCATCGTAGGCCAGAGTACGCACAG", "PBM binding z-score": 4.6}, {"sequence": "AGAACTAGGGCACGCTGAGTTGATAGCAGAGTAG", "PBM binding z-score": 0.303}, {"sequence": "CCGACAGGGGCAAGGTTACCATAACGCACAGCCA", "PBM binding z-score": 0.616}, {"sequence": "CTCGAGAGGTCGGTTGAGGTGAGTATACGGATAA", "PBM binding z-score": 2.59}, {"sequence": "ATCGTAAGGTCGAGGTGAGTATAGAGAAAGGGAA", "PBM binding z-score": 1.99}, {"sequence": "CATACAGGCTCAGCTAGGCCAGAGTAGGGACGGC", "PBM binding z-score": -0.721}, {"sequence": "GGAACCAGGGCATTCGAGTTGATAGCATGGCGAT", "PBM binding z-score": 2.21}, {"sequence": "GATACAGGGTCAGATAGAGGCCAGAGTATGGAAA", "PBM binding z-score": 3.49}, {"sequence": "TTACCAAGGTGACAGGTCGTTGATGCACGCCTTG", "PBM binding z-score": 0.821}, {"sequence": "CCTACTCGGCCAAAGGTCATTGATTCCAATGCTC", "PBM binding z-score": 4.8}]}]}
